From article PMC5540273 (PLoS ONE, 2017)
Where two headings read alike, the source gives them in different places.

Key:
Conditions in all cases: n = 1
[1] = tested on: PIM1
[2] = tested on: PIM2
[3] = tested on: PIM3
[4] = tested on: PIP5K1A
[5] = tested on: PIP5K1C
[6] = tested on: PIP5K2B
[7] = tested on: T1, PIP5K2C
T1 construct: gene PIP4K2C

[8] = tested on: T2, PKAC-alpha
T2 construct: gene PRKACA

[9] = tested on: T3, PKAC-beta
T3 construct: gene PRKACB

[10] = tested on: PKMYT1
[11] = concentration: 1 μM, replicates: in singlicate
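Also: KINOMEscan kinase panel screen.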

| SMILES | %Inh [1, 11] [%] | %Inh [2, 11] [%] | %Inh [3, 11] [%] | %Inh [4, 11] [%] | %Inh [5, 11] [%] | %Inh [6, 11] [%] | %Inh [7, 11] [%] | %Inh [8, 11] [%] | %Inh [9, 11] [%] | %Inh [10, 11] [%] | %Inh ([1]; 1 µM) [%] | %Inh ([2]; 1 µM) [%] | %Inh ([3]; 1 µM) [%] | %Inh ([4]; 1 µM) [%] | %Inh ([5]; 1 µM) [%] | %Inh ([6]; 1 µM) [%] | %Inh ([7]; 1 µM) [%] | %Inh ([8]; 1 µM) [%] | %Inh ([9]; 1 µM) [%] | %Inh ([10]; 1 µM) [%] |
| --- | --- | --- | --- | --- | --- | --- | --- | --- | --- | --- | --- | --- | --- | --- | --- | --- | --- | --- | --- | --- |
| Fc1cc(Cl)ccc1Nc1ccnc2cc(-c3ccc(CN4CCCCC4)o3)ccc12 [GW560116] | 13 | 0 | 0 | 0 | 57 | 5 | 71 | 100 | 0 | 0 | – | – | – | – | – | – | – | – | – | – |
| COc1ccc(Nc2nccc(NCCNC(=O)Nc3ccccc3F)n2)cc1 [GSK1379901] | 0 | 0 | 0 | 35 | 33 | 14 | 56 | 0 | 0 | 4 | – | – | – | – | – | – | – | – | – | – |
| Cn1ccc2ncnc(Oc3ccc(Nc4nc5ccccc5[nH]4)cc3)c21 | 0 | 0 | 0 | 0 | 25 | 26 | 16 | 3 | 0 | 18 | – | – | – | – | – | – | – | – | – | – |
| Cc1cccc(-c2nc(Nc3cccc(C(N)=O)c3)c3ccccc3n2)n1 [GW876019] | 3 | 9 | 4 | 12 | 50 | 0 | 50 | 0 | 36 | 32 | – | – | – | – | – | – | – | – | – | – |
| CC1=C(C(=O)Nc2cc3cn[nH]c3cc2F)C(c2ccc(C(F)(F)F)cc2)CC(=O)N1 (stereo not drawn) [GSK429286] | 0 | 0 | 0 | 0 | 10 | 17 | 11 | 45 | 60 | 17 | – | – | – | – | – | – | – | – | – | – |
| CCn1c(-c2ccccn2)nc2cnccc21 [SB-736398] | 0 | 0 | 0 | 6 | 34 | 7 | 32 | 92.9 | 6 | 0 | – | – | – | – | – | – | – | – | – | – |
| COC(=O)c1c(-c2ccccc2)c2cc(C(=O)O)ccc2c(=O)n1Cc1ccccc1 | 0 | 0 | 0 | 18 | 17 | 22 | 13 | 0 | 24 | 0 | – | – | – | – | – | – | – | – | – | – |
| Nc1nc(-c2nccs2)c(-c2ccnc3ccccc23)s1 [GW693542] | 9 | 0 | 0 | 0 | 45 | 0 | 28 | 0 | 13 | 0 | – | – | – | – | – | – | – | – | – | – |
| CC(C)(C)c1ccc(C(=O)Nc2cn3cc(Cl)ccc3n2)cc1 | 0 | 13 | 0 | 0 | 44 | 0 | 48 | 8 | 0 | 0 | – | – | – | – | – | – | – | – | – | – |
| Cc1cc(N2Cc3ccccc3C2)nc(Nc2ccc(S(=O)(=O)N3CCOCC3)cc2)n1.Cl [GSK1669917] | 14 | 0 | 0 | 0 | 75 | 10 | 0 | 0 | 0 | 21 | – | – | – | – | – | – | – | – | – | – |
| Cc1cccc(-c2cc(Nc3ccncc3)c3ccccc3n2)n1 [GSK223675] | 23 | 0 | 19 | 0 | 25 | 4 | 8 | 0 | 0 | 0 | – | – | – | – | – | – | – | – | – | – |
| Cc1cccc(-c2nc(Nc3ccncc3)c3ccccc3n2)n1 [GW855857] | 0 | 18 | 0 | 10 | 40 | 0 | 18 | 23 | 30 | 0 | – | – | – | – | – | – | – | – | – | – |
| Cc1ccccc1-n1cnc2c(N)ncnc21 [SKF-97510] | 0 | 0 | 2 | 0 | 0 | 0 | 0 | 10 | 0 | 0 | – | – | – | – | – | – | – | – | – | – |
| O=C(Nc1n[nH]c2nc(-c3nccs3)c(Br)cc12)C1CCCC1 [SB-742609] | 0 | 0 | 0 | 0 | 36 | 0 | 0 | 0 | 0 | 14 | – | – | – | – | – | – | – | – | – | – |
| COc1cc2ncnc(Nc3ccc4nc(-c5ccccc5)[nH]c4c3)c2cc1OC.Cl [GW282450] | 0 | 0 | 0 | 6 | 54 | 3 | 11 | 6 | 0 | 10 | – | – | – | – | – | – | – | – | – | – |
| Cc1cc(-c2ccc3c(c2)CC[C@@H](N[C@@H](C)c2ccccc2)C3)cnc1N.Cl [GW412617] | 11 | 0 | 0 | 0 | 34 | 14 | 0 | 0 | 9 | 0 | – | – | – | – | – | – | – | – | – | – |
| Cl.c1ccc(-c2n[nH]cc2-c2ccnc(-c3ccc(CN4CCOCC4)cc3)c2)nc1 [GW776245] | 13 | 13 | 15 | 0 | 27 | 30 | 0 | 10 | 13 | 0 | – | – | – | – | – | – | – | – | – | – |
| Cc1ccc(NC(=O)Nc2cccc(C(F)(F)F)c2)cc1 [GSK955403] | – | – | – | – | – | – | – | – | – | – | 5 | 15 | 21 | 0 | 0 | 0 | 0 | 14 | 14 | 0 |
